# Bioassay records: PubChem BioAssay, National Center for Advancing Translational Sciences (NCATS)
# Compounds with a hit are over-represented: about 2.8% of the library has one in this group of screens.
# ATXN2 expr inh = reduces ATXN2 reporter expression in HEK-293 cells; HEK-293 ATXN2-luciferase reporter, luminescence, 24 h; Potency, µM (series often up to 57 µM), for the others: at the top dose activity change, negative = inhibition, most hits filed as inhibitors; 360,000 tested, 0.72% active; further: on the % scale 0 is the no-effect control and ±100 the full control effect; nearly all actives have a fitted effect of over 55% in size
#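 qHTS (up to 57 uM final) was run with 24 h compound exposure of reporter cells at 37 °C. Each well was multiplexed: SteadyGlo luminescence measured ATXN2-luciferase expression after a fluorogenic Gly-Phe-AFC viability readout (25 uM final).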
# HepG2 viability = counter-screen for TGF-b inhibitors: cytotoxicity in HepG2 cells | 410,000 tested, 0.76% active | Potency, µM (series often up to 46.1 µM), without a hit: at the top dose activity change, negative = cytotoxicity, hits mostly cytotoxic | HepG2 CAGA-GFP viability, ATP luminescence, 18 h
#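 HepG2 CAGA-GFP cells (1000/well, DMEM with 1% FBS) received compound, then TGF-beta at 500 pg/mL final, and were incubated 18 hours at 37 degrees C. Viability was read by CellTiter-Glo luminescence. Media-only wells were set as complete cell-killing and DMSO as no toxicity.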
# ATXN viability = viability counter-screen for ATXN expression inhibitors; S2 cells (HEK-293 line with an ATXN2-luciferase reporter) viability, CellTiter-Fluor protease fluorescence, 24 h; Potency, µM (top dose mostly 56.7 µM), actives largely listed as cytotoxic; 400,000 tested, 0.49% active; AID 651635; further: nearly all actives have a fitted effect of over 40% in size
# HTT aggregate = inhibitors of mutant huntingtin aggregate formation in PC12 cells | 220,000 tested, 1.1% active | Potency, µM (highest dose often 46.1 µM), without a hit: at the highest dose activity change, negative = inhibition, hits mostly inhibitors | PC12 HttQ103-GFP aggregates, Acumen cytometry, 40 h | AID 1688; further: on the % scale 0 is the no-effect control and ±100 the full control effect; nearly all actives have a fitted effect of over 60% in size
#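 Steps: seed 1500 PC12 HTTQ103-GFP cells/well; add tebufenozide, 100 nM final; add compound titration; add ATPLite reagent; quantify GFP aggregates by laser scanning cytometry.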
# TGFb SMAD3 inh = TGF-b pathway inhibition. AID 588855. HepG2 CAGA-GFP TGF-b/SMAD3 reporter, GFP fluorescence, 18 h; TGF-beta stimulated, 500 pg/mL final. Potency, µM (highest dose often 46.1 µM), inactives show at the top dose activity, negative = inhibition, most hits filed as inhibitors. 410,000 tested, 1.2% active; further: on the % scale 0 is the no-effect control and ±100 the full control effect; nearly all actives have a fitted effect of over 65% in size
#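 Cell-based qHTS in HEPG2 carrying a CAGA-GFP Smad reporter; compounds added before 500 pg/mL final TGF-beta, 18 h incubation at 37 degrees C, GFP fluorescence quantified per cell by imaging cytometry.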
# HTT ATP protect = protects HTT-Q103 PC12 cells, measured by ATP | PC12 HTT-Q103 induced, cytoprotection, ATP luminescence, 40 h | 230,000 tested, 0.14% active | Potency, µM (highest dose often 56.4 µM), for inactives: cytoprotection (ATP increase), most hits filed as activators; further: % of control where 0% means no effect; nearly all actives have a fitted effect of over 45% in size
#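 Compounds added alongside 100 nM tebufenozide, which induces toxic Q103 huntingtin exon 1-GFP in stable PC12 cells; surviving cells quantified by luminescent ATP measurement. Medium: phenol red-free DMEM, 5% equine and 5% calf serum.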
# Active calls of the source: *; i = inactive; ? = inconclusive; . = no result given; ! = a repeat was not active; [ ] = remark or other dose. The call rests on the fitted dose curve; in most records, active means well fitted curve in the direction sought with a large enough effect; inconclusive means small, poorly fitted or top-dose-only effect, or another doubt; inactive means no such curve, though single readings can be large; an effect the other way counts as inactive or inconclusive. Potency means the concentration at half of the fitted maximal effect.
SMILES,ATXN2 expr inh,HepG2 viability,ATXN viability,HTT aggregate,TGFb SMAD3 inh,HTT ATP protect
CN(C)CCCN(C(=O)c1ccc(C(=O)c2ccccc2)cc1)c1nc2cc3c(cc2s1)OCO3,?,11µM*,?,.,?,.
O=C(O)[C@H](CC(=O)N1C[C@@H]2CCCC[C@H]2C1)Cc1ccccc1,12%,.,.,.,.,.
O=C(NCCC1=CCCCC1)C1CC(=O)N(C2CCCCC2)C1 (stereo unspecified),5%,5%,i,-11%,2.8µM*,-23%
CN(C)c1ccc(C2=Cc3ccccc3C2)cc1,.,-5%,.,.,?,.
O=[N+]([O-])c1ccc2c(c1)C(=NO)c1cc(F)ccc1-2,-32%,-10%,i,.,0%,.
CCOc1cccc(-c2nnc3sc(C4CCCCC4)nn23)c1,16%,-91%,i,?,-24%,-7%
CCOC(=O)c1c(C)oc2ccc(O)c(CN(C)C)c12,-8%,14%,i,-17%,28%,4%[1.9 µM]
O=C(c1cccs1)N1CCN(C(=O)c2cccs2)C1=S,?,-50%,.,.,6.3µM*,.
CCCCc1nc2c(c3c1CC(C)OC3)CN(CCC(C)C)CC2 (stereo unspecified),.,.,.,.,.,1%[10 µM]
COC(=O)c1cc(=O)n(-c2ccccc2)c(=Nc2ccccc2)s1,?,-60%,?,5%,18µM*,.
CCOC(=O)c1c(-c2ccc(OC)cc2)csc1/N=C/C1C(=O)CCCC1=O,-15%,16µM*,i,?,37%,-60%
CCOc1ccc(/C=C/C2=Cc3c(sc(NC(=O)CSc4n[nH]c(N)n4)c3C#N)C(C)(C)C2)cc1,?,20µM*,.,?,-16%,-104%
CCCCCCCn1ccc(=N)cc1,?,2%,i,1.1µM*,?,-54%
Nc1ccc(S(=O)(=O)O)cc1,.,.,.,.,.,-5%
COc1ccc(CN2CCCC(n3cc(C(=O)N4CCCCC4)nn3)C2)cc1OC (stereo unspecified),.,.,i,.,.,.
O=C(CC(c1ccccc1)c1cc(Br)ccc1O)NCCN1CCOCC1 (stereo unspecified),-5%,-13%,i,4%,-1%,8%
Nc1c(Cl)cc(/C=C2\C=Cc3ccccc32)cc1Cl,.,-49%,.,.,-14%,.
CCOc1ccc(C(=O)Nc2nc3ccccc3[nH]2)cc1OCC,-30%,-29%,i,13µM*,?,-5%[10 µM]
CCOC(=O)c1ccc(NC(=O)Cc2coc3cc4c(cc23)CCC4)cc1,-9%,-7%,i,15%,?,20%[10 µM]
Cc1cccc(-c2nn(-c3ccccc3)cc2CNCCO)c1,.,-52%,.,.,?,.
Cc1nc([N+](=O)[O-])cn1CC(=O)c1ccc2c(c1)OCCO2,.,-9%,.,.,3%,.
Cc1occc1C(=O)Nc1ccc(S(=O)(=O)N2CCCC2)cc1,4%,-1%,i,4µM*,-5%,-21%[0.074 µM]
Cc1cc(NC(=O)c2ccc(Cn3nc(C)c(Br)c3C)o2)no1,?,-13%,i,-4%,-2%,-18%
CC1(C)OC(=O)C2(Cc3ccc(Cl)cc3N3CCCC32)C(=O)O1 (stereo unspecified),.,7%,.,.,0%,.
CC(=O)Nc1ccn(C2OC(C(COC(C)=O)NC(=O)C(Cc3ccccc3)NC(=O)OC(C)(C)C)C(OC(C)=O)C2OC(C)=O)c(=O)n1 (stereo unspecified),.,13%,.,.,6%,.
SMILES,ATXN2 expr inh,HepG2 viability,ATXN viability,HTT aggregate,TGFb SMAD3 inh,HTT ATP protect
COc1ccc(N=Cc2cc(Cc3ccccc3Cl)cc([N+](=O)[O-])c2O)cc1OC,.,-9%,i,22µM*,?,35µM*
CCOc1ccc(C=Nc2ccc(/C=C/c3ccnc4ccccc34)cc2)cc1OCC,.,-33%,.,.,-16%,.
N#Cc1nc(COc2ccc(-c3ccccc3)cc2)oc1N1CCC(C(N)=O)CC1,.,-55%,.,.,-23%,.
O=C(Nc1cccc(Nc2ncc(Br)c(NCCc3cnc[nH]3)n2)c1)N1CCCC1,19µM*,.,.,.,.,.
COc1ccc(NC(=O)C2Cc3c(-c4ccc(NC(C)=O)cc4)ccnc3O2)cc1OC (stereo unspecified),-2%,-1%,i,.,12%,.
CN(C)CCCCCCNc1nccc(N2CCN(C)CC2)n1,.,-38%,.,.,3%,.
O=C(Nc1ncnc2nc[nH]c12)c1ccccc1,.,0%,.,.,1%,.
COc1ccc(/C=C2/SC(=S)N(Cc3ccccc3)C2=O)cc1O,5%,-89%,i,.,?,.
COc1cc2c(cc1NC(=O)Nc1ccccc1)oc1ccccc12,4%,7.1µM*,i,?,?,-40%
COc1ccc(NC(=O)CSc2nc3ccccc3nc2N2CCOCC2)c(OC)c1,-21%,-20%,4.5µM*!,.,-14%,.
Cc1cc(NC(=O)CCS(=O)(=O)c2nc(-c3ccccc3)cc(C(F)(F)F)n2)no1,?,-105%,20µM*,.,?,-33%
N#CCNC(=O)c1ccc(-c2ccnc(Nc3ccc(N4CCOCC4)cc3)n2)cc1,19µM*,.,.,.,.,.
CC1(C)CC2(C)OC(=N)C1(C#N)C2(C#N)C#N (stereo unspecified),?,16%,?,9%[9.22 µM],16µM*,-10%[10 µM]
O=C(c1cc(-c2cccs2)nc2ccccc12)N1CCN(S(=O)(=O)c2ccccc2)CC1,2%,-11%,i,4%,-5%,0%
Cc1cc(NC(=O)CCS(=O)(=O)c2ccc3c(c2)NC(=O)C(C)S3)ccc1Br (stereo unspecified),.,-66%,i,.,11µM*,.
O=C(c1cccs1)c1no[n+]([O-])c1C(=O)c1cccs1,?,-41%,28µM*,?,25µM*,-88%
COc1ccc2c(c1)c(C(=O)CN(C)C)c(C)n2C,.,-18%,.,.,0%,.
C/C(=N\O)[C@@H](C)NCC(C)(C)CN[C@H](C)/C(C)=N/O,-11%,.,i,.,.,.
CCOc1cc(/C=N/NC(N)=O)cc(Br)c1OCC(=O)Nc1cccc2ccccc12,-17%,11µM*,i,4%[9.22 µM],17%,-5%
Fc1ccc(Nc2nc(-c3ccoc3)nc3ccccc23)cc1,.,.,.,.,.,-40%
CC(O)(C#Cc1ccc2c(c1)N(c1nc(N)ncc1Cl)CC2)c1nccs1 (stereo unspecified),-17%,.,.,.,.,.
Cn1c(NCCO)nc2c1c(=O)n(Cc1ccc(F)cc1)c(=O)n2C,-1%,-14%,i,.,6%,.
